This note sets out measurements from PubChem BioAssay (EPA / NIEHS).

Records with an inconclusive call do not appear. The source made the active and inactive calls. How the source made its calls: active means hit-call score of the fitted dose curve at least 0.9, where 1 is the maximum; inconclusive means response in the unintended direction; inactive means score below 0.9.

Read-out in this test: organic anion transporter (SLCO1B1), SLCO1B1 (gene 10599)
Put plainly: CLD_SLCO1B1_24hr: CellzDirect (CLD) Gene Expression Assay for organic anion transporter (SLCO1B1) at 24 hours (AID 2283690). The protocol:
CLD_24hr is a cell-based, multiplexed-readout assay that uses hepatocyte, a human liver primary cell, with measurements taken at 24 hours after chemical dosing in a 96-well plate.CLD_SLCO1B1_24hr is one of 16 assay component(s) measured or calculated from the CLD_24hr assay. It is designed to make measurements of mRNA induction, a form of inducible reporter, as detected with chemiluminescence signals by Quantitative Nuclease Protection Assay (qNPA) technology.Data from the assay component CLD_SLCO1B1_24hr was analyzed at the endpoint, CLD_SLCO1B1_24hr, in the positive analysis fitting direction relative to DMSO as the negative control and baseline of activity. Using a type of inducible reporter, gain-of-signal activity can be used to understand changes in the reporter gene as they relate to the gene SLCO1B1. Furthermore, this assay endpoint can be referred to as a primary readout. To generalize the intended target to other relatable targets, this assay endpoint is annotated to the transporter intended target family, where subfamily is organic anion transporter.
Human hepatocyte cultures were treated daily for two consecutive days with fresh dosing solutions containing appropriate concentrations of the 320 ToxCast chemicals (chemical identities were blinded to CellzDirect and other ToxCast collaborators), vehicle control (0.2% DMSO), and positive control inducers as summarized in Table 1. Due to the large number of treatment groups and chemicals examined, the ToxCast chemicals were divided into two groups (spanning two independent cultures of hepatocytes from separate donor preparations (Hu778: ToxCast plates 1 and 2; Hu776: ToxCast plates 3 and 4). Each preparation of human hepatocyte cultures was treated with respective vehicle control, medium only control, set of six positive controls/reference chemicals for the five hepatic receptor pathways, and a subset of eight of the ToxCast chemicals (indoxacarb, pyrithiobac-sodium, norflurazon, cyhalofop-butyl, methomyl, thiram, acetochlor, and propiconazole). These replicate data, coupled with internal replicates designed within the blinded ToxCast chemical library, provided additional data to evaluate interindividual differences between hepatocyte preparations and their potential impact on chemical profiles.Cell morphology and integrity were evaluated using phase-contrast microscopy as an indicator of hepatocyte cell health (Tyson & Green, 1987). Cultures for each treatment group (i.e., media, vehicle [0.2% DMSO], positive control inducers [multiple concentrations], and the ToxCast chemicals [multiple concentrations]) were observed and cell morphology was assessed relative to vehicle control cultures at each harvest time point (0, 6, 24, or 48 h). […] Images were evaluated at the conclusion of the study to assess changes in cell integrity and account for the effects of chemical exposure on uncharacteristic changes in concentration-dependent gene expression profiles. The results from these determinations of apparent cytotoxicity were annotated (yes/no) alongside the corresponding qNPA data for reference.At the conclusion of each treatment period, hepatocyte cultures (96-well) were washed with 1 volume of HBSS, lysed by addition of 25 ul ArrayPlate lysis buffer (HTG, Tucson, AZ), and 70 ul/well of Denaturation Oil, denatured by incubation at 95C for 10 min, and frozen at approximately -70C until analysis by nuclease protection assay (qNPA) (Roberts et al., 2007). For qNPA analysis, cell lysates were thawed at 50C for approximately 30 min, qNPA probes were added, and samples were incubated at 95C for 10 min to begin the detection process by denaturing the target RNA, dissociating the duplexes and secondary structure hybridization. At the conclusion of the hybridization period, S1 nuclease reagent was added to each sample to digest all nonprotected nucleotides at 50C for 60-90 min. […]
With `CCS(=O)(=O)c1cccnc1S(=O)(=O)NC(=O)Nc1nc(OC)cc(OC)n1`, the compound was called inactive.
Under `Cc1cc(C)nc(NC(=O)NS(=O)(=O)c2ccccc2C(=O)OC2COC2)n1` stands “inactive”; under `O=C(O)C(F)(F)C(F)(F)C(F)(F)C(F)(F)C(F)(F)C(F)(F)C(F)(F)F`, “inactive”.
With `CCc1ccc(C(=O)NN(C(=O)c2cc(C)cc(C)c2)C(C)(C)C)cc1` the entry was “inactive”; with `CN1CSC(=S)N(C)C1`, “inactive”; with `COC(=O)c1ccccc1S(=O)(=O)NC(=O)Nc1nc(C)nc(OC)n1`, “inactive”.
Consider `Oc1ccc(Cl)cc1Cc1ccccc1`, for which the outcome was inactive.
`CCOCN(C(=O)CCl)c1c(C)cccc1CC`: the compound was classed as inactive.
For the compound `COc1cc(OC)nc(NC(=O)NS(=O)(=O)c2cc(NC=O)ccc2C(=O)N(C)C)n1`, the result was inactive.
`[2H]C1([2H])[n+]2ccccc2-c2cccc[n+]2C1([2H])[2H]`: the outcome was inactive.
In the case of `CC[C@H](C)[C@H]1O[C@]2(C=C[C@@H]1C)C[C@@H]1C[C@@H](C/C=C(\C)[C@@H](O[C@H]3C[C@H](OC)[C@@H](O[C@H]4C[C@H](OC)[C@@H](O)[C@H](C)O4)[C@H](C)O3)[C@@H](C)/C=C/C=C3\CO[C@@H]4[C@H](O)C(C)=C[C@@H](C(=O)O1)[C@]34O)O2` (tested in a mixture with another compound), the result was inactive.
Under `COP(=O)(OC)OC=C(Cl)Cl` stands “inactive”; under `COP(=S)(OC)Oc1ccc([N+](=O)[O-])cc1`, “inactive”; under `O=C1c2ccccc2C(=O)N1SC(Cl)(Cl)Cl`, “inactive”.
For `COC(=O)c1ccccc1S(=O)(=O)NC(=O)N(C)c1nc(C)nc(OC)n1`, the compound was called inactive.
Turning to `O=C(Nc1ccccc1)Nc1cnns1`, the compound was called inactive.
In the case of `CC1(c2ccc(Oc3ccccc3)cc2)OC(=O)N(Nc2ccccc2)C1=O` (configuration not stated), the outcome was inactive.
Consider `CCN(CC)C(=O)SCc1ccc(Cl)cc1`, for which the outcome was inactive.
With `CC(C)OC(=O)Nc1cccc(Cl)c1` the entry was “inactive”; with `Oc1cc(Cl)ccc1Oc1ccc(Cl)cc1Cl`, “inactive”.
On to `OCCOc1ccccc1`, for which the outcome was inactive.
On to `N#CN`, for which the compound was classed as inactive.
